# The list is not random: actives were taken first. Their share in the collection is about 3.3%.
# Sm TGR block: blocks Schistosoma mansoni thioredoxin glutathione reductase; purified TGR, DTNB reduction, TNB absorbance 405 nm; Potency, µM (series often up to 114 µM), for the others: at the top dose activity change, negative = inhibition, most hits filed as inhibitors; 3% of 360,000 active; further: nearly all actives have a fitted effect of over 60% in size
#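 Kinetic colorimetric format: TGR-catalysed, NADPH-driven DTNB reduction monitored via TNB absorbance. Enzyme dispensed at 20 nM; compound exposure 15 min at room temperature before reaction start.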
# AmpC no deterg: inhibitors of E. coli AmpC beta-lactamase without detergent | Potency, µM (series often up to 57.1 µM), without a hit: at the top dose activity change, negative = inhibition, actives largely listed as inhibitors | AID 485341 | 0.52% of 330,000 active | P00811 | AmpC nitrocefin hydrolysis, absorbance 480 nm, 0.0001% Triton;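 further: plate controls were no compound for no effect and no enzyme for full effect; nearly all actives have a fitted effect of over 20% in size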
# Target sequence (P00811 whole entry, looked up): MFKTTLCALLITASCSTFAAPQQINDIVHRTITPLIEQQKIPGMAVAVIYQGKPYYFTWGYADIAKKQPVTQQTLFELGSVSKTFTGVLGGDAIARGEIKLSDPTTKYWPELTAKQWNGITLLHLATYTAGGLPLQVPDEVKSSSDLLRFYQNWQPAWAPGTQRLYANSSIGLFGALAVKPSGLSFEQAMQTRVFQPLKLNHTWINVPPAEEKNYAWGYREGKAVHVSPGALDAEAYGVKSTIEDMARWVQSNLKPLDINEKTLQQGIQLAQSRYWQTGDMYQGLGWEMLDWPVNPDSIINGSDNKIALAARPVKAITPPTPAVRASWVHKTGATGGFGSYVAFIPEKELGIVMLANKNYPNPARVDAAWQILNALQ
#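 AmpC (5.3 nM in the dispensed reagent) in 20 mM phosphate pH 7.0 with 0.01% (detergent screen) or 0.0001% Triton X-100 was preincubated with compounds for 15 min at room temperature. Nitrocefin was then added from an 800 uM solution, and hydrolysis was followed at 480 nm.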
# AmpC detergent: blocks E. coli AmpC beta-lactamase in detergent assay; P00811; AmpC hydrolysis of nitrocefin, absorbance 480 nm, 0.01% Triton; 0.041% of 370,000 active; Potency, µM (titrated, usually from 114 µM), without a hit: top-dose activity change, negative = inhibition, actives largely listed as inhibitors;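 further: 0% = no-compound wells and -100% = no-enzyme wells; nearly all actives have a fitted effect of over 25% in size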
#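 AmpC (5.3 nM in the dispensed reagent) in 20 mM phosphate pH 7.0 with 0.01% (detergent screen) or 0.0001% Triton X-100 was preincubated with compounds for 15 min at room temperature. Nitrocefin was then added from an 800 uM solution, and hydrolysis was followed at 480 nm.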
# Starred values were filed as active, the others as inactive; u = inconclusive; x = no result given. The call rests on the fitted dose curve; in most records, active means well fitted curve in the direction sought with a large enough effect; inconclusive means small, poorly fitted or top-dose-only effect, or another doubt; inactive means no such curve, though single readings can be large; an effect the other way counts as inactive or inconclusive. Unless noted, on the % scale 0 is the no-effect control and ±100 the full control effect; potency means the concentration at half of the fitted maximal effect.
SMILES,Sm TGR block,AmpC no deterg,AmpC detergent
O=C(NCc1ccncc1)C1CCCN1S(=O)(=O)c1ccc(Cl)cc1 (stereo not given),5.8%,-3.4%,2.0%
O=C1c2ccccc2C(=O)N1Cc1ccco1,1.4%,-12.4%,-7.4%
CCN1CCOC(=O)C1CC(=O)Nc1cc(C)cc(C)c1 (stereo not given),17.8µM*,x,-2.8%
Cc1ccccc1N1C(=O)c2sc3nc4c(c(=O)n3c2C1=O)CCC4,u,-34.5%,u
CCCCc1nn2c(=O)cc(COC(=O)C(C)Oc3ccccc3)nc2s1 (stereo not given),-0.4%,x,19.2%
Cc1ccc(S(=O)(=O)c2nc(-c3ccccc3)oc2N2CCC(C(N)=O)CC2)cc1,14.1µM*,15.7%,-2.2%
CCOc1ccc(/C=C/c2nc(C#N)c(N3CCC(C)CC3)o2)cc1,-0.4%,x,23.2%
O=C(CN(C(=O)CCC(=O)Nc1ccccn1)C1CCCC1)NCc1ccc(F)cc1,2.1%,-5.1%,u
O=C(OCC(=O)N1CCN(c2ccccc2)CC1)c1ccc2ccccc2n1,44.7µM*,16.9%,-4.2%
Cc1ccc(Cl)cc1N1CCN(C(=O)c2ccc3c(c2)CCN3S(C)(=O)=O)CC1,0.4%,191.0%,1.3%
CNC(=O)NC(=O)C(OC(=O)Cc1cccc(C(F)(F)F)c1)c1ccccc1 (stereo not given),-0.5%,-21.4%,10.1%
COc1ccc(C(=O)N/C(=C/c2ccco2)C(=O)NCc2ccco2)cc1,u,-9.4%,-7.2%
CCOc1ccccc1CN1CCNC(=O)C1CC(=O)N(C)CCC1CCOCC1 (stereo not given),u,42.0%,u
CCOC(=O)c1ccc(N2C(=O)C3CCCN3C2=S)cc1 (stereo not given),8.9%,-18.4%,u
C=CCn1c(CSc2ccccc2[N+](=O)[O-])n[nH]c1=S,-19.0%,u,-7.8%
Cc1ccccc1C(=O)c1cccn1CC(=O)N1CCCCC1,-13.2%,-9.3%,-12.9%
COc1ccc(F)cc1S(=O)(=O)NCC(c1ccco1)S(=O)(=O)c1cccs1 (stereo not given),0.1µM*,x,-0.5%
CCOC(=O)C1CCN(C(=O)c2ccc(N3CCCC3=O)cc2)CC1,-20.3%,-8.1%,u
COc1cc(/C=N/N2C(C)CCCC2C)cc(OC)c1O (stereo not given),44.7µM*,-0.8%,0.7%
CS(=O)(=O)c1ccc(Sc2nc3ccccc3s2)c([N+](=O)[O-])c1,u,-5.4%,-13.2%
O=C(c1cccc(S(=O)(=O)N2CCc3ccccc3C2)c1)N1CCN(c2ccccc2)CC1,3.8%,28.8%,-9.3%
CS(=O)(=O)c1ccc(C(=O)Nc2cc(S(C)(=O)=O)ccc2Cl)cc1,-2.4%,-12.4%,-5.2%
Cc1ccc(N(CC(=O)NC2CCCC2)C(=O)CCC(=O)Nc2nccs2)cc1C,-1.2%,-6.8%,0.8%
O=[N+]([O-])CC(=Nc1ccc(Cl)cc1)N/N=C\c1oc(O)c2ccccc12,12.6µM*,-56.5%,-4.7%
Nc1ccc([As](=O)(O)O)cc1,35.5µM*,3.2%,-5.9%
SMILES,Sm TGR block,AmpC no deterg,AmpC detergent
Cn1cnnc1SCC(=O)Nc1ccc(OC(F)F)cc1,-7.7%,-0.9%,u
O=C1CN(C(=O)COC(=O)C2=COCCO2)c2ccccc2N1,-0.4%,-9.5%,-6.4%
COc1ccc2nc3ccccc3nc2c1N,u,-0.4%,7.4%
Cc1ccc(-n2ncc(C(=O)N3CCc4ccccc4C3)c2NC(=O)c2ccco2)cc1C,31.6µM*,11.2%,6.2%
CCCCn1c(=O)[nH]c(=O)c2c1nc(Cn1ncc(Cl)c(Cl)c1=O)n2CCC,17.8µM*,-10.5%,-15.7%
CCc1cccc(NC(=O)CNS(=O)(=O)c2ccc3nc(C)sc3c2)c1,1.5%,x,0.5%
CCn1nc(C)cc1C(=O)N1CCCC(C(=O)c2ccccc2SC)C1 (stereo not given),1.7%,54.9%,0.1%
COc1ccc(CN2CCC(Oc3ccc(C(=O)N4CCCC4)cc3)CC2)c(F)c1,-7.8%,1.7%,-2.6%
Cc1ccc(NC(=O)Cn2nc(-c3ccco3)ccc2=O)cc1Cl,6.31µM*,-20.0%,u
Cc1ccnc(SCC(=O)c2cc3ccccc3o2)n1,-12.4%,-20.5%,-5.1%
CCn1c(SCC(=O)N/N=C/c2ccc(C)o2)nnc1-c1ccc(C)cc1,-28.8%,-15.3%,u
CSc1ccccc1NC(=O)CN(C)C(=O)CCc1c[nH]c2ccccc12,13.0%,-2.6%,-6.2%
Cn1c(=O)c([N+](=O)[O-])c(-n2cnc3ccccc32)c2ccccc21,15.8µM*,-16.2%,-7.6%
CN1CCN(C(=O)/C=C/c2ccc([N+](=O)[O-])o2)CC1,17.8µM*,-11.3%,-1.1%
COc1cc2c(cc1OC)n(CC(=O)c1cc(C)ccc1C)c(=O)n1nc(CCn3nc(C)cc3C)nc21,-2.5%,x,0.2%
CC(Cc1ccsc1)NC(=O)CCc1nnc(CCc2ccccc2)o1 (stereo not given),3.1%,43.4%,6.0%
Cc1[nH]c(=O)[nH]c(=O)c1S(=O)(=O)N1CCC(C(=O)N2CCN(c3cccc(C(F)(F)F)c3)CC2)CC1,1.9%,148.5%,u
O=C(O)c1cc2n(n1)C(C(F)(F)F)CC(C1CC1)N2 (stereo not given),7.6%,-12.3%,-3.4%
O=C(CN1CCN(S(=O)(=O)c2ccccc2)CC1)Nc1ccnn1C1CCCC1,-12.2%,0.7%,-4.7%
Cc1cccc(NC(=O)c2ccc(N3C(=O)C4CCCCC4C3=O)cc2)c1C (stereo not given),15.4%,8.3%,-3.8%
COc1cc(NC(=O)c2ccc(S(=O)(=O)N(C)c3ccccc3)cc2)cc(OC)c1,x,-16.6%,x
Cc1nc(-n2nc(C)c(CCC(C)C)c2C)sc1C(=O)Nc1ccc(Br)cc1,-1.0%,x,12.7%
COc1cc(NC(=O)CN2C(=O)NC(C)(CCC(C)C)C2=O)cc(OC)c1 (stereo not given),0.0%,4.8%,u
Nc1nc(NC(=O)CCCC(=O)O)nn1-c1ccccc1,4.4%,-20.6%,u
CC1Cc2ccccc2N1C(=O)COC(=O)c1n[nH]c(=O)c2ccccc12 (stereo not given),0.6%,-24.3%,-0.3%
SMILES,Sm TGR block,AmpC no deterg,AmpC detergent
O=C1c2sc3nc4c(c(=O)n3c2C(=O)N1c1ccccc1)CCC4,17.8µM*,-30.0%,-2.5%
Cc1nnc(SCC2=C(C(=O)O)N3C(=O)C(NC(=O)Cc4ccccc4)C3SC2)s1 (stereo not given),12.6µM*,-32.2%,-4.9%
Cc1ccsc1C(=O)NNC(=O)C1C2C=CC(C2)C1C(=O)O (stereo not given),-7.1%,-3.3%,-7.8%
CCC(Sc1nc2ccsc2c(=O)n1Cc1ccc(C(=O)O)cc1)C(=O)Nc1ccc(C)c(Cl)c1 (stereo not given),-5.8%,8.91µM*,-0.8%
COc1cccc(CN2CC(C(=O)NCCc3ccc(C)o3)CCC2=O)c1 (stereo not given),12.6µM*,29.2%,2.9%
Cc1ccc(CNC(=O)c2ccc([N+](=O)[O-])o2)cc1,35.5µM*,-18.5%,-12.6%
Cc1ccc(S(=O)(=O)N2CCC(C(=O)OCC(=O)Nc3cc(S(C)(=O)=O)ccc3Cl)CC2)cc1C,10.6%,40.9%,u
O=C(O)c1ccccc1N/C=C\[N+](=O)[O-],28.2µM*,-28.7%,0.1%
S=C(NCc1ccccc1)N1CCN(C(=S)NCc2ccccc2)CC1,-4.8%,3.9%,-9.0%
COc1ccc(C2=NN(C(N)=S)C(c3ccco3)C2)cc1 (stereo not given),8.91µM*,-29.7%,7.7%
Cc1ccc(NC(=O)CCS(=O)(=O)c2cccc3nsnc23)c(C)c1,-2.5%,x,-6.4%

# Screening data as filed in PubChem.
